Source: PubChem (National Center for Advancing Translational Sciences (NCATS))
HP1b binding inh = HTS for Inhibitors of HP1-beta Chromodomain Interactions with Methylated Histone Tails; Chromobox protein homolog 1 (Homo sapiens), P83916; AlphaScreen HP1-beta / biotin-H3K9me3 peptide binding; Potency, µM (highest dose often 114 µM), for inactives: at the highest dose activity change, negative = inhibition, actives largely listed as inhibitors; AID 540317, 2011; actives 0.56% (n = 390,000); note: nearly all actives have a fitted effect of over 70% in size
Target sequence (P83916 whole entry, looked up): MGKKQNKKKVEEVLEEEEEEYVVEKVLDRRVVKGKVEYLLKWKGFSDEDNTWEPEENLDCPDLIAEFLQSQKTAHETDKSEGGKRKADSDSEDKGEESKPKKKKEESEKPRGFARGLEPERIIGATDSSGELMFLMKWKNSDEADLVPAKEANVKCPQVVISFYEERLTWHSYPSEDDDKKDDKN
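Compound inhibition of the preformed complex between 50 nM HP1-beta and 50 nM biotinylated H3K9me3 peptide was read by AlphaScreen. Buffer was PBS pH 7.4 with 0.01% Tween-20. Incubations ran 30 min at room temperature, with 10 ug/mL donor/acceptor beads.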
BAZ2B inh = qHTS Assay for Inhibitors of BAZ2B; Bromodomain adjacent to zinc finger domain protein 2B (Homo sapiens), Q9UIF8; AlphaScreen BAZ2B-H3K14Ac peptide displacement; Potency, µM (highest dose often 114 µM), without a hit: at the highest dose activity change, negative = inhibition, hits mostly inhibitors; actives 4.4% (n = 360,000); AID 504333, 2011; note: % is set by controls: 0 for no effect and ±100 for the full control effect; nearly all actives have a fitted effect of over 60% in size
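In this displacement format the biotinylated H3(5-23) peptide acetylated at Lys14 serves as ligand at 50 nM, with BAZ2B at 50 nM in PBS pH 7.4 containing 0.01% Tween-20. Donor and acceptor beads are 10 ug/mL final.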
Sfp inh = qHTS Assay for Inhibitors of Bacillus subtilis Sfp phosphopantetheinyl transferase (PPTase). Biochemical Sfp PPTase activity, qHTS. Potency, µM, inactives show largest response in the series, negative = inhibition, usual class: inhibitors. 4'-phosphopantetheinyl transferase ffp (Bacillus subtilis), Q9F4F7. actives 3.5% (n = 310,000);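 note: the enzyme is Sfp with the accession as filed and its product quenches rhodamine fluorescence; 0% = enzyme reaction without inhibitor and -100% = no enzyme wells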
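Buffer: 50 mM Hepes-Na pH 7.6, 10 mM MgCl2, 0.01% Nonidet P-40, 0.01% BSA. Enzyme 15 nM, pre-exposed to compound 15 min; substrates then added and fluorescence change tracked over 30 min.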
JMJD2A Tudor = qHTS Assay for Inhibitors of JMJD2A-Tudor Domain; Lysine-specific demethylase 4A (Homo sapiens), O75164; AlphaScreen JMJD2A-Tudor / H3K4me3 peptide binding; Potency, µM (titrated, usually from 114 µM), inactives show at the top dose activity change, negative = inhibition, actives largely listed as inhibitors; actives 4.4% (n = 390,000); note: % is set by controls: 0 for no effect and ±100 for the full control effect; nearly all actives have a fitted effect of over 50% in size
G9a block = qHTS Assay for Inhibitors of Histone Lysine Methyltransferase G9a; Potency, µM (doses to about 102 µM), for the others: top-dose activity, negative = inhibition, hits mostly inhibitors; actives 8.8% (n = 350,000); G9a H3K9 monomethylation, AlphaScreen, 2 h; note: % is set by controls: 0 for no effect and ±100 for the full control effect; nearly all actives have a fitted effect of over 75% in size
Target sequence (Q96KQ7 913-1193 limits assumed): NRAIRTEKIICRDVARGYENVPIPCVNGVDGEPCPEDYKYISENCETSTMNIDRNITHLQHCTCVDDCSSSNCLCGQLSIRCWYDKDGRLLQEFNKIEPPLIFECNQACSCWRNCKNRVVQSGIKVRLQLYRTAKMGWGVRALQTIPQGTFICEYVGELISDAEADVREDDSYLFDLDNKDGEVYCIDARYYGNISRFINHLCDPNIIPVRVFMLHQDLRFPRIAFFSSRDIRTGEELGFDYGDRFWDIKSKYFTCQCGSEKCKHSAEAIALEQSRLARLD
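Using a bead-based AlphaScreen, monomethylated H3K9 product from 2 h room-temperature reactions (G9a 20 nM, peptide 500 nM, SAM 20 uM) was detected with 0.5 ug/mL rabbit anti-H3K9me1 antibody.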
L3MBTL1 block = qHTS Assay for the Inhibitors of L3MBTL1; Lethal(3)malignant brain tumor-like protein 1 (Homo sapiens), Q9Y468; AlphaScreen L3MBTL1–H3K9me1 peptide binding; Potency, µM (highest dose often 57.1 µM), for inactives: at the top dose activity, negative = inhibition, hits mostly inhibitors; actives 0.66% (n = 230,000); note: % is set by controls: 0 for no effect and ±100 for the full control effect; nearly all actives have a fitted effect of over 60% in size
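AlphaScreen proximity signal between nickel-chelate acceptor and streptavidin donor beads (final 10 ug/mL) reports binding of 50 nM L3MBTL1 to 75 nM biotin-H3 K9me1 peptide; complex incubated with compounds 30 min at room temperature; cefsulodin titration as control.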
Active calls of the source: *; u = inconclusive; x = no result shown; [ ] = dose if it differs, or a comment. In the library only some 12% were active in any assay of this set; here they are far more common. Calls come from the whole dose curve; as a rule, active = well fitted curve in the direction sought with a large enough effect; inconclusive = small, poorly fitted or top-dose-only effect, or another doubt; inactive = no such curve, though single readings can be large; an effect the other way counts as inactive or inconclusive. Potency is the fitted concentration of half-maximal effect.

SMILES	HP1b binding inh	BAZ2B inh	Sfp inh	JMJD2A Tudor	G9a block	L3MBTL1 block
COc1ccc(OC)c(NC(=O)COc2ccc(S(=O)(=O)N3CCCC3)cc2)c1	15%	-16%	4%	-17%	40µM*	x
S=c1[nH]nc(-c2cccc(Cl)c2)n1Cc1ccccc1	36%	-35%	-18%	u	u	0%
COc1ccccc1CN1CCCCCC1	u	u	8%	1.3µM*	40µM*	2%
Cc1cc(C)cc(NC(=O)C2C3C=CC(O3)C2C(=O)O)c1 (stereo unspecified)	36%	-13%	9%	-14%	u	x
CCOC(=O)C1=C(C)OC(N)=C(C#N)C1c1ccsc1 (stereo unspecified)	41%	-38%	-2%	-7%	10µM*	-3%
Cc1cc(NC(=O)Nc2ccc3c(ccn3C)c2)sn1	-7%	x	79µM*	u	32%[59 µM]	x
Cc1ccc(C)c(NC(=O)C2CCN(c3nn4c(=O)cc(C)nc4s3)CC2)c1	33%	3%	x	-5%	30%[59 µM]	x
COc1cccc(N2CC(NC(=O)/C=C\c3ccc4c(c3)OCO4)CC2=O)c1 (stereo unspecified)	23%	-3%	x	-10%	6%[59 µM]	x
O=[N+]([O-])C(=C1NCCN1)C(Cl)=C(Cl)Cl	44%	-11%	6%	11%	56µM*	4%
CN1CCN(C2=Cc3ccccc3Sc3cc(F)c(Cl)cc32)CC1	-6%	35µM*	u	50µM*	18µM*	-4%
Cn1cccc1/C=N/N1CCN(Cc2ccc(Cl)cc2)CC1	40µM*	32µM*	u	50µM*	40µM*	-7%
N#CC(C#N)=C1C=C2C=C(N3CCCCC3)CCC2CC1 (stereo unspecified)	u	45µM*	-10%	u	u	-9%
S=c1[nH]nc(C2CCCCC2)n1/N=C/c1ccccc1Cl	u	u	63µM*	22µM*	2.2µM*	x
COc1ccc(CC(=O)NCc2nnc(SCc3ccc([N+](=O)[O-])cc3)n2C)cc1	18%	-13%	15%	-15%	13%	1%
CCOc1ccc(-c2cc3nc(C4CCN(C(=O)OC(C)(C)C)CC4)c(C(=O)Nc4ccc(C)cc4C)cn3n2)cc1	45%	1%	x	-12%	-2%[59 µM]	x
O=c1cc(-c2ccc([N+](=O)[O-])cc2)nc2cc(-c3ccc(F)cc3)[nH]n12	-5%	3%	45µM*	-29%	-8%[59 µM]	6%
O=C(CN1C(=O)CCc2cc(S(=O)(=O)N3CCOCC3)ccc21)NCc1ccccc1	19%	-6%	x	-13%	26%[59 µM]	x
CCOc1ccc(CCNC(=O)C2CCC(CNS(=O)(=O)c3ccc(Cl)cc3)CC2)cc1OCC (stereo unspecified)	12%	2%	x	-4%	6%[59 µM]	x
Cc1cc(Cl)ccc1NC(=O)c1cc2ccccn2n1	30%	8%	x	20%	1%[59 µM]	x
Cc1ccc(S(=O)(=O)N2CCN(c3nc(-c4cccs4)cc4ccccc34)CC2)cc1	27%	x	x	-19%	x	x
Cc1cccc(N2CCN(C(=O)NC3CCCCC3)CC2)c1C	20%	6%	-2%	-11%	36%[59 µM]	-3%
Cc1ccccc1NC(=O)CSc1nc2c(oc3ccccc32)c(=O)n1-c1ccccc1F	26%	-6%	x	-8%	-10%[59 µM]	x
COC(=O)c1scc(-c2ccc(C)cc2)c1S(=O)(=O)N1CCN(c2ccc(OC)cc2)CC1	u	u	x	u	11µM*	x
CCCS(=O)(=O)N1CCN(Cc2ccco2)CC1	u	50µM*	u	u	14µM*	-9%
CC(=O)N1CCc2cc(Br)cc(S(=O)(=O)N3CCC(C(=O)Nc4cccc(C)c4C)CC3)c21	24%	-31%	x	-15%	-1%[59 µM]	x
SMILES	HP1b binding inh	BAZ2B inh	Sfp inh	JMJD2A Tudor	G9a block	L3MBTL1 block
C#CCOCCOCCOCCNc1nc(N2CCN(C(=O)[C@H]([C@@H](C)CC)n3cc(CCCCN)nn3)CC2)nc(N2CCN(C(=O)[C@H](CCCCN)n3cc(CC(C)O)nn3)CC2)n1 (stereo partly specified)	23%	u	x	-34%	-37%[2.33 µM]	3%
O=C(COc1ncnc2ccc(Br)cc12)N1CCOCC1	20%	-22%	8%	-13%	1.1µM*	x
Cc1c(N2C(=O)CS/C2=N\N=C\c2ccc(Cl)cc2)c(=O)n(-c2ccccc2)n1C	14%	4%	9%	-14%	53%[12.7 µM]	-3%
CC[n+]1c(C)sc2cc(OC)ccc21	28%	-18%	-23%	-10%	25µM*	x
CC1CCCC(C)N1C(=O)c1cc(-c2ccco2)on1 (stereo unspecified)	24%	0%	-2%	-7%	50µM*	x
COc1ccc(N2CCN(C(=O)C3CC(O)CN3S(=O)(=O)c3ccc([N+](=O)[O-])cc3)CC2)cc1 (stereo unspecified)	25%	-11%	4%	-10%[57.1 µM]	45µM*	-13%
COc1ccc2cc(/C=C/C(=O)c3ccco3)c(Cl)nc2c1	x	3%	-6%	x	50µM*	x
CCOc1ccc(-n2c(=O)c3c4c(sc3n(Cc3cccc(C)c3)c2=O)CCCC4)cc1	42%	0%	x	8%	1%[59 µM]	x
O=C(NC1CC1)C1CCN(S(=O)(=O)c2cc(Cl)ccc2Cl)CC1	26%	56µM*	-20%	-2%	13µM*	0%
COc1ccc(NC(=S)Nc2ccc(S(=O)(=O)N3CCOCC3)cc2)c(OC)c1	-6%	-20%	-30%	-9%	-9%[59 µM]	-5%
C=C(C)[C@@H]1CC[C@]2(C(=O)O)CC[C@]3(C)[C@H](CCC4[C@@]5(C)CC[C@H](O)C(C)(C)[C@@H]5CC[C@]43C)[C@@H]12 (stereo partly specified)	x	x	24%	x	27%[59 µM]	x
COc1cc(OC)c(NC(=O)N2CCC(CN3CCCC3)CC2)cc1Cl	19%	-1%	x	-3%	2%[59 µM]	x
O=C(OC1CCOC1=O)c1ccccc1C(=O)c1ccc(Cl)c([N+](=O)[O-])c1 (stereo unspecified)	10%	u	x	-22%	u	-15%
CCn1c(C(C)NC(=O)c2cccc(C)c2)n[nH]c1=S (stereo unspecified)	59%	-33%	-5%	-23%	45µM*	-2%
